# Data published in paper PMC7862700, “An all-to-all approach to the identification of sequence-specific readers for epigenetic DNA modifications on cytosine”.
# Legend:
# Assay in all cases: DAPPL (digital affinity profiling via proximity ligation, sequencing); 10 mM Tris-HCl pH 7.5, 50 mM NaCl, 1 mM DTT, 4% glycerol, room temperature, 30 min; GST-TFs on glutathione beads, 16-mer random dsDNA library, 0.1% formaldehyde crosslink after washing; high values mean tight binding
# FLI1 = target: T1, FLI1 (Homo sapiens, UniProt Q01543 1-452); conditions: protein: recombinant; tags: N-terminal GST; dsDNA, one strand shown
# T1 sequence: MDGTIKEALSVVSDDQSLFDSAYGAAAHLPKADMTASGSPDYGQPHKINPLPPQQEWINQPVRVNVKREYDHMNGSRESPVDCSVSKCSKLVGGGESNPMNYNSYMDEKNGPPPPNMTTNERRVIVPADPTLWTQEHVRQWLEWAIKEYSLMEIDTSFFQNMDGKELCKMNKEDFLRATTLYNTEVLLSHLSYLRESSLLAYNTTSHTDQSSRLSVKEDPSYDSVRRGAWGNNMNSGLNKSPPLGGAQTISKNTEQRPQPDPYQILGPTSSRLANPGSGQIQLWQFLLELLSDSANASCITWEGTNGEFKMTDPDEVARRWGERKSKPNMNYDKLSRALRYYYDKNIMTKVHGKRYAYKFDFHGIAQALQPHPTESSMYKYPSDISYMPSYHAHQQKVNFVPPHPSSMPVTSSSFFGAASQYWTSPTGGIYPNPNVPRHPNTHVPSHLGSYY
# Procedure, shortened: (§1)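 Pools of DNA-barcoded human transcription factors, expressed in yeast as GST fusions on glutathione beads and combined with a tag-only sample, were incubated with 200 nmole of a 16-mer random double-stranded DNA library. Incubation took 30 min at room temperature in Tris/NaCl/DTT/glycerol buffer and was followed by washing, 0.1% formaldehyde crosslinking, proximity ligation (BsaI/T4 ligase, 1 h, 37 °C), PCR amplification and sequencing on an Illumina NextSeq500. Binding signal is the ratio of a hexamer's read frequency for a factor to its frequency for the tag-only sample.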
# ELK1 = target: T2, ELK1 (Homo sapiens, UniProt P19419 1-428); conditions: protein: recombinant; tags: N-terminal GST; dsDNA, one strand shown
# T2 sequence: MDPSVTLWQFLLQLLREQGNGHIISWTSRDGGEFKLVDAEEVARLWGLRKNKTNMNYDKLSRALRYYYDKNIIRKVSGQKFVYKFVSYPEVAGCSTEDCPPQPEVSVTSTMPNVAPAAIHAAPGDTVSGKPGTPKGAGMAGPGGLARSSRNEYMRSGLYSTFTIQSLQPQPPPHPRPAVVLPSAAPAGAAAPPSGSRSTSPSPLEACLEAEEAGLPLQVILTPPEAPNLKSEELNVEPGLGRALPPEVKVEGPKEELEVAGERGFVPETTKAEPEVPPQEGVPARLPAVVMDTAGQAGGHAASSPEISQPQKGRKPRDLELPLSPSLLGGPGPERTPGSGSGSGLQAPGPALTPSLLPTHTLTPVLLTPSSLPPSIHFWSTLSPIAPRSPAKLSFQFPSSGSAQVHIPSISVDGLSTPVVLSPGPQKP
# Procedure, shortened: as §1
# GABPA = target: T3, GABPA (Homo sapiens, UniProt Q06546 1-454); conditions: protein: recombinant; tags: N-terminal GST; dsDNA, one strand shown
# T3 sequence: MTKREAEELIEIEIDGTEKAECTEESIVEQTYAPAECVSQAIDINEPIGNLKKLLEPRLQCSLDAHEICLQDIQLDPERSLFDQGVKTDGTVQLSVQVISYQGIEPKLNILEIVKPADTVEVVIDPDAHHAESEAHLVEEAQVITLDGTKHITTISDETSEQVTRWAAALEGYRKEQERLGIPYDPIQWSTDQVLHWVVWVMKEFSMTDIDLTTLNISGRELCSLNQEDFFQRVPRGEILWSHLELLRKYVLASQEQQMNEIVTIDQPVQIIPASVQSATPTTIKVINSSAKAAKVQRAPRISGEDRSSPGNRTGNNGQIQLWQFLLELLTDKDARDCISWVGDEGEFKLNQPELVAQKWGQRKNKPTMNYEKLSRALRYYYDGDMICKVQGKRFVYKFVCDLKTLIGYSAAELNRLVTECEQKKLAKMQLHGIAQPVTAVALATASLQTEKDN
# Procedure, shortened: as §1
# ERG = target: T4, ERG (Homo sapiens, UniProt P11308 1-479); conditions: protein: recombinant; tags: N-terminal GST; dsDNA, one strand shown
# T4 sequence: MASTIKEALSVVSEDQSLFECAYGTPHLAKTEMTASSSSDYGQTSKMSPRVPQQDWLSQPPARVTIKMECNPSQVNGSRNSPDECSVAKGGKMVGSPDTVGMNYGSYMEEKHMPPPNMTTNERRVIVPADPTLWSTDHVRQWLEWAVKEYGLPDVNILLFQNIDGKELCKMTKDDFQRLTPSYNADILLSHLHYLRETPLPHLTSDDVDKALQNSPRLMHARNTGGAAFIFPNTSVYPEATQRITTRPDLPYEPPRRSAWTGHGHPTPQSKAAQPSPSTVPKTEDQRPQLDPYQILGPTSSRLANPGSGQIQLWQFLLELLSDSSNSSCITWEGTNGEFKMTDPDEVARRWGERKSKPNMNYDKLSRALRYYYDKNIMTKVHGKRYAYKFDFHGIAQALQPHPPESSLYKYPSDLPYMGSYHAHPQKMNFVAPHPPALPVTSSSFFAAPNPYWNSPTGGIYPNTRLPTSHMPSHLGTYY
# Procedure, shortened: as §1
# ELF1 = ELF1 (Homo sapiens, UniProt P32519 1-619); conditions: protein: recombinant; tags: N-terminal GST; dsDNA, one strand shown
# Procedure, shortened: as §1
# EHF = target: T5, EHF (Homo sapiens, UniProt Q9NZC4 1-300); conditions: protein: recombinant; tags: N-terminal GST; dsDNA, one strand shown
# T5 sequence: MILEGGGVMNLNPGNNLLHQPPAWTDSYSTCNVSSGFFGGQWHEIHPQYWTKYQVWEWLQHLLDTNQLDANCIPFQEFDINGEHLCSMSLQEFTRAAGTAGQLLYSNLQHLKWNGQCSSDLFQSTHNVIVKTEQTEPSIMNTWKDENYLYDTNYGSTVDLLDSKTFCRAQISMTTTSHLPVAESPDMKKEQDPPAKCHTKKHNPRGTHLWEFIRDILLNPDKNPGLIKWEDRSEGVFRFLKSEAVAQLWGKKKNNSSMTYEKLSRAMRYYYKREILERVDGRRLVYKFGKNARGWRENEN
# Procedure, shortened: as §1
# SPI1 = SPI1 (Homo sapiens, UniProt P17947 1-270); conditions: protein: recombinant; tags: N-terminal GST; dsDNA, one strand shown
# Procedure, shortened: as §1
# SPIB = SPIB (Homo sapiens, UniProt Q01892 1-262); conditions: protein: recombinant; tags: N-terminal GST; dsDNA, one strand shown
# Procedure, shortened: as §1
# ELK3 = target: T6, ELK3 (Homo sapiens, UniProt P41970 1-407); conditions: protein: recombinant; tags: N-terminal GST; dsDNA, one strand shown
# T6 sequence: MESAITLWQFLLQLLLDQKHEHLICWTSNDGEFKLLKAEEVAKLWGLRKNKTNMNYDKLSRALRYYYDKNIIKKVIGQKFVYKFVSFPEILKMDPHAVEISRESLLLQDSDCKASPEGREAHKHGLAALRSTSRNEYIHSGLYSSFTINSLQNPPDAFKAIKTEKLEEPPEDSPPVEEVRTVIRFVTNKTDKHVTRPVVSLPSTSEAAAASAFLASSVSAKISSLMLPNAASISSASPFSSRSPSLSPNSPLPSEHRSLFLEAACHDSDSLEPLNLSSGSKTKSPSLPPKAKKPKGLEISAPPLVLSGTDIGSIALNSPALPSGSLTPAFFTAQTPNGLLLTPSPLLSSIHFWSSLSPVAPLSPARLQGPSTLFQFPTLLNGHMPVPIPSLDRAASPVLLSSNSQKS
# Procedure, shortened: as §1
# FEV = target: T7, FEV (Homo sapiens, UniProt Q99581 1-238); conditions: protein: recombinant; tags: N-terminal GST; dsDNA, one strand shown
# T7 sequence: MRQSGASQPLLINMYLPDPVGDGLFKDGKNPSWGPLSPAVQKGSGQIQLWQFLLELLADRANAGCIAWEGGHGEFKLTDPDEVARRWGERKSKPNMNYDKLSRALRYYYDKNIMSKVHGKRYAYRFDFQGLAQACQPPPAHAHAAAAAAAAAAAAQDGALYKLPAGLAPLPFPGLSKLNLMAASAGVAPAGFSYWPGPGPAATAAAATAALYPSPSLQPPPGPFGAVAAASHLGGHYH
# Procedure, shortened: as §1
# ETV5 = ETV5 (Homo sapiens, UniProt P41161 1-510); conditions: protein: recombinant; tags: N-terminal GST; dsDNA, one strand shown
# Procedure, shortened: as §1
# HSF1 = HSF1 (Homo sapiens, UniProt Q00613 1-529); conditions: protein: recombinant; tags: N-terminal GST; chain copies: 3; dsDNA, one strand shown
# Procedure, shortened: as §1
# SPIC = target: T8, SPIC (Homo sapiens, UniProt Q8N5J4 1-248); conditions: protein: recombinant; tags: N-terminal GST; dsDNA, one strand shown
# T8 sequence: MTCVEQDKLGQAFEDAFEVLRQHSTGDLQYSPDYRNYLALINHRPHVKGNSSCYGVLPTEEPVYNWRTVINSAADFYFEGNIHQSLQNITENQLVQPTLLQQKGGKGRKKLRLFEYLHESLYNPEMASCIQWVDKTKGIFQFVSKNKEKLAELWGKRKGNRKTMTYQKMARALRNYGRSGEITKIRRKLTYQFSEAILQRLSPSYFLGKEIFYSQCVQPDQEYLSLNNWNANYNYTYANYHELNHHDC
# Procedure, shortened: as §1
# ELF4 = ELF4 (Homo sapiens, UniProt Q99607 1-663); conditions: protein: recombinant; tags: N-terminal GST; dsDNA, one strand shown
# Procedure, shortened: as §1
# ELK4 = target: T9, ELK4 (Homo sapiens, UniProt P28324-2 1-405); conditions: protein: recombinant; tags: N-terminal GST; dsDNA, one strand shown
# T9 sequence: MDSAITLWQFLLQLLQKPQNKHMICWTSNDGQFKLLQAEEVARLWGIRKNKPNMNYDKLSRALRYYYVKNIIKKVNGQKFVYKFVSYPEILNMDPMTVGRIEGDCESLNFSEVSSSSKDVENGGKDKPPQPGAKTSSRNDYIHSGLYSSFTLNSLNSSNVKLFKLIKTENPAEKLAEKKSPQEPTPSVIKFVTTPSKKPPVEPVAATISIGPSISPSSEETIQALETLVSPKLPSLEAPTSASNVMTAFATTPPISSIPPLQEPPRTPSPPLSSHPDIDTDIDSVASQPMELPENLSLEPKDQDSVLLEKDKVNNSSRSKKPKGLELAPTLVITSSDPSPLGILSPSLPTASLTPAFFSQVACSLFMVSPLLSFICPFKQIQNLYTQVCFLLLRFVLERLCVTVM
# Procedure, shortened: as §1
# ETV2 = target: T10, ETV2 (Homo sapiens, UniProt O00321 1-342); conditions: protein: recombinant; tags: N-terminal GST; dsDNA, one strand shown
# T10 sequence: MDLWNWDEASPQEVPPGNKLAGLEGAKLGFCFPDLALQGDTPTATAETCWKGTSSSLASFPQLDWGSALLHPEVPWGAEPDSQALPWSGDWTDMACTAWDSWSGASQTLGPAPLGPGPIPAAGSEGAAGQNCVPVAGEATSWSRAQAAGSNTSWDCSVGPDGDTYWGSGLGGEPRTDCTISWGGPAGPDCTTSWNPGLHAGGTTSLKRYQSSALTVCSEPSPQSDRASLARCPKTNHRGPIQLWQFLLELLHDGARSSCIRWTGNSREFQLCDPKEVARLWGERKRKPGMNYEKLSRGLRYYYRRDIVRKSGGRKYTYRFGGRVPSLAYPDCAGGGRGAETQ
# Procedure, shortened: as §1
# ELF3 = target: T11, ELF3 (Homo sapiens, UniProt P78545 1-371); conditions: protein: recombinant; tags: N-terminal GST; dsDNA, one strand shown
# T11 sequence: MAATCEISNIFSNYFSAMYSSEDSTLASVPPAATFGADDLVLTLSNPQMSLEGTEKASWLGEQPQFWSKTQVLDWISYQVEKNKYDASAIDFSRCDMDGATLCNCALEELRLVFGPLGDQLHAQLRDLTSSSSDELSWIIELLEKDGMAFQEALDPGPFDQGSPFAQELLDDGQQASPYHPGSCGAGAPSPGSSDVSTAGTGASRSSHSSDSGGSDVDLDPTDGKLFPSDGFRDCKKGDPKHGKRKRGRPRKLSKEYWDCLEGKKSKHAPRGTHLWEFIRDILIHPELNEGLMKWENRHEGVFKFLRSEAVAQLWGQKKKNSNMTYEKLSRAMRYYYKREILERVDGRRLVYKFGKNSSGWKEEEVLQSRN
# Procedure, shortened: as §1
# CRX = CRX (Homo sapiens, UniProt O43186 1-299); conditions: protein: recombinant; tags: N-terminal GST; dsDNA, one strand shown
# Procedure, shortened: as §1
# ETV1 = ETV1 (Homo sapiens, UniProt P50549 1-477); conditions: protein: recombinant; tags: N-terminal GST; dsDNA, one strand shown
# Procedure, shortened: as §1
# Chain of ELF1 (P32519 whole entry): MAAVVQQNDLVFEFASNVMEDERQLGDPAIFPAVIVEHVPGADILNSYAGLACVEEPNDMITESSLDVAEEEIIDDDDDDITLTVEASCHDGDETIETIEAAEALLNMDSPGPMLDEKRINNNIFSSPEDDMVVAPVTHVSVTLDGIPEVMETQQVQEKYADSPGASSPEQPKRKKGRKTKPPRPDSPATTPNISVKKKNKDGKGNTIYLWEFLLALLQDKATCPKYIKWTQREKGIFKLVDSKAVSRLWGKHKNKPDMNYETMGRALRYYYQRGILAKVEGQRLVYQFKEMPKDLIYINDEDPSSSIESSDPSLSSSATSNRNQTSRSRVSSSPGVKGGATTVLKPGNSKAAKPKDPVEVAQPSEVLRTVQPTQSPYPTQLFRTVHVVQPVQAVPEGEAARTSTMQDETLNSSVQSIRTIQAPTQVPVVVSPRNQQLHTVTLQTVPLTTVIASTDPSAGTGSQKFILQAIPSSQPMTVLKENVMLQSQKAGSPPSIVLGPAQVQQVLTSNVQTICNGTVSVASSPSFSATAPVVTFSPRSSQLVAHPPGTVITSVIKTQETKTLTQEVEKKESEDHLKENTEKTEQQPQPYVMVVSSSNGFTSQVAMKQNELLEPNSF
# Chain of HSF1 (Q00613 whole entry): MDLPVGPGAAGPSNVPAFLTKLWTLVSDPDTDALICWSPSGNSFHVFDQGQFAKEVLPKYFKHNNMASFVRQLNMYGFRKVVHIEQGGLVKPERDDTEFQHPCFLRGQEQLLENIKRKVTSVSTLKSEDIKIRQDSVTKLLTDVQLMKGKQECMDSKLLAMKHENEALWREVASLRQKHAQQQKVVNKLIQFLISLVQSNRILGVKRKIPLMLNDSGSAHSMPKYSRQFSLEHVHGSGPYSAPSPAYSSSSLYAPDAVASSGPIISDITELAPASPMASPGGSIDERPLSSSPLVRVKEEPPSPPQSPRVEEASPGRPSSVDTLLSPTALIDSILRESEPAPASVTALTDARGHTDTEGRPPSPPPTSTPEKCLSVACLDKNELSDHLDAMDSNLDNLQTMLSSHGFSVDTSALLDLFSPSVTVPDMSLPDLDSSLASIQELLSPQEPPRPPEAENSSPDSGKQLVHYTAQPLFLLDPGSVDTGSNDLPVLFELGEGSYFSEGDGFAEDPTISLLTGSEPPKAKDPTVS
# Chain of ETV5 (P41161 whole entry): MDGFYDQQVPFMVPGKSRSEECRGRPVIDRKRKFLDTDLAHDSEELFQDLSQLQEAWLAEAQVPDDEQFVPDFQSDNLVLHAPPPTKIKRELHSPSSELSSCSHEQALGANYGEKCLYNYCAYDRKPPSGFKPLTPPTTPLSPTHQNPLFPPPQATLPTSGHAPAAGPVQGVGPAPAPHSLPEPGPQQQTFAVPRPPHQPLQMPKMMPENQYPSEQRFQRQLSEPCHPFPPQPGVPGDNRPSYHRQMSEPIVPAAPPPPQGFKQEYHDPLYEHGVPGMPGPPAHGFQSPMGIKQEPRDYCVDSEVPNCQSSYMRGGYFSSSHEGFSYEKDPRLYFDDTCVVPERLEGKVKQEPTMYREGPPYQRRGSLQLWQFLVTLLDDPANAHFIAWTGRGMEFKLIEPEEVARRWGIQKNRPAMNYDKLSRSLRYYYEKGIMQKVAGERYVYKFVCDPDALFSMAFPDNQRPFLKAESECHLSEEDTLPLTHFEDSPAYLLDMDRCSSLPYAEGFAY
# Chain of ETV1 (P50549 whole entry): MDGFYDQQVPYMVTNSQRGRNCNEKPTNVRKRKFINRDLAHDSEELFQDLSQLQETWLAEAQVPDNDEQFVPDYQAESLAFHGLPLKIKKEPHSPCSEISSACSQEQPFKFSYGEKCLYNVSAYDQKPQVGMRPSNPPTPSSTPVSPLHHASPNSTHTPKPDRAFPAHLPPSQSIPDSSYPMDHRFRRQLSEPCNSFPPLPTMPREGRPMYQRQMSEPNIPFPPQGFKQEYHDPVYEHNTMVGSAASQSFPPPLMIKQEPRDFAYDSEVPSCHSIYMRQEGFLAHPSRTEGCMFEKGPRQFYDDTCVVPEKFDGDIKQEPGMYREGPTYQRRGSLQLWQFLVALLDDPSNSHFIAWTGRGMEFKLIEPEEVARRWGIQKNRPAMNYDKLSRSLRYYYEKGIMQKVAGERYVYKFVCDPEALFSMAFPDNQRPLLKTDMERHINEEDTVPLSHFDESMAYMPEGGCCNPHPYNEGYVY
# Chain of SPIB (Q01892 whole entry): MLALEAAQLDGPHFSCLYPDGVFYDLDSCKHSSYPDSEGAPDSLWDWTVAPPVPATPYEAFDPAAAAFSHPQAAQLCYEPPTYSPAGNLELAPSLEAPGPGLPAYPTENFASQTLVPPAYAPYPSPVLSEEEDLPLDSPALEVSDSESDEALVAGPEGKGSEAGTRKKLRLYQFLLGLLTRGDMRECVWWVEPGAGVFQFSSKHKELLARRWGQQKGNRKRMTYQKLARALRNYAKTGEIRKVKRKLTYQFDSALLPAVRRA
# Chain of ELF4 (Q99607 whole entry): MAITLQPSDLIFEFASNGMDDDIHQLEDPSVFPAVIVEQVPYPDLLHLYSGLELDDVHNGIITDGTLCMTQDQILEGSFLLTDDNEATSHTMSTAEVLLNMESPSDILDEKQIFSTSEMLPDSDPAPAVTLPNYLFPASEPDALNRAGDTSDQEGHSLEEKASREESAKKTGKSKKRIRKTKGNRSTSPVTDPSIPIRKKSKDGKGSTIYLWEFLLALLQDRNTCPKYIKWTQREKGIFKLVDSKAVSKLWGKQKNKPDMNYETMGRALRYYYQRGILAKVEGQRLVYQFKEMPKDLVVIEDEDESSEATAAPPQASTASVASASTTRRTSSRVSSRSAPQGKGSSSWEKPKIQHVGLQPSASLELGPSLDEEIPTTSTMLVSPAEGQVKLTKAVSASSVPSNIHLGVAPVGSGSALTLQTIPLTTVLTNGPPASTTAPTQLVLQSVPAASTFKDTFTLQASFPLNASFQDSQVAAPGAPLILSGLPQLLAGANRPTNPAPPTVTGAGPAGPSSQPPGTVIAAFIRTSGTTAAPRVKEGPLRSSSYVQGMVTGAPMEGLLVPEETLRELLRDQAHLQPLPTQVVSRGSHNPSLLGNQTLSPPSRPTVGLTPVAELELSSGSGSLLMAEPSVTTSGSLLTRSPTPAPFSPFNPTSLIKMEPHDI
# Chain of CRX (O43186 whole entry): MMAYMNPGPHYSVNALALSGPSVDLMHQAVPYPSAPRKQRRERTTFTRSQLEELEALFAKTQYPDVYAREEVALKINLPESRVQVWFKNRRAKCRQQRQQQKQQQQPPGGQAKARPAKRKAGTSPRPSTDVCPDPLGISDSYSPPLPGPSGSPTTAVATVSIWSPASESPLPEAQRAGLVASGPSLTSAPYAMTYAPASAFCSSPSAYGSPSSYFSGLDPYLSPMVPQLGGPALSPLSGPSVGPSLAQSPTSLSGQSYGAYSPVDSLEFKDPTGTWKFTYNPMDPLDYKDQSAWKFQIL
sequence,measurement,setting,value
CATATA,binding signal,FLI1,"1.17 fold enrichment (6-mer frequency, TF over GST control)"
same,binding signal,ELK1,"1.07 fold enrichment (6-mer frequency, TF over GST control)"
same,binding signal,GABPA,"1.14 fold enrichment (6-mer frequency, TF over GST control)"
same,binding signal,ERG,"1.08 fold enrichment (6-mer frequency, TF over GST control)"
same,binding signal,ELF1,"1.12 fold enrichment (6-mer frequency, TF over GST control)"
same,binding signal,EHF,"1.06 fold enrichment (6-mer frequency, TF over GST control)"
same,binding signal,SPI1,"1.06 fold enrichment (6-mer frequency, TF over GST control)"
same,binding signal,SPIB,"1.06 fold enrichment (6-mer frequency, TF over GST control)"
same,binding signal,ELK3,"1.22 fold enrichment (6-mer frequency, TF over GST control)"
same,binding signal,FEV,"1.08 fold enrichment (6-mer frequency, TF over GST control)"
same,binding signal,ETV5,"1.09 fold enrichment (6-mer frequency, TF over GST control)"
same,binding signal,HSF1,"1.03 fold enrichment (6-mer frequency, TF over GST control)"
same,binding signal,SPIC,"1.14 fold enrichment (6-mer frequency, TF over GST control)"
same,binding signal,ELF4,"1.11 fold enrichment (6-mer frequency, TF over GST control)"
same,binding signal,ELK4,"1.07 fold enrichment (6-mer frequency, TF over GST control)"
same,binding signal,ETV2,"1.17 fold enrichment (6-mer frequency, TF over GST control)"
same,binding signal,ELF3,"1.07 fold enrichment (6-mer frequency, TF over GST control)"
same,binding signal,CRX,"1.09 fold enrichment (6-mer frequency, TF over GST control)"
same,binding signal,ETV1,"1.06 fold enrichment (6-mer frequency, TF over GST control)"
